Test results as given in PubChem BioAssay AID2108 (National Center for Advancing Translational Sciences (NCATS), 2009).
Results filed as inconclusive are left out. The call rests on the fitted dose curve; in most records, active means well fitted curve in the direction sought with a large enough effect; inconclusive means small, poorly fitted or top-dose-only effect, or effect the other way, or another doubt; inactive means no such curve, though single readings can be large or run the other way.

molecular target: Alpha-galactosidase A (Homo sapiens) (UniProt P06280); test: Confirmation of Inhibitors of Human alpha-Galactosidase Using Spleen Homogenate; conditions: alpha-galactosidase enzyme activity; series mostly up to 56.2 µM; activity change: at the top concentration; further: 0% is about no effect
Sequence (P06280 32-429 limits assumed): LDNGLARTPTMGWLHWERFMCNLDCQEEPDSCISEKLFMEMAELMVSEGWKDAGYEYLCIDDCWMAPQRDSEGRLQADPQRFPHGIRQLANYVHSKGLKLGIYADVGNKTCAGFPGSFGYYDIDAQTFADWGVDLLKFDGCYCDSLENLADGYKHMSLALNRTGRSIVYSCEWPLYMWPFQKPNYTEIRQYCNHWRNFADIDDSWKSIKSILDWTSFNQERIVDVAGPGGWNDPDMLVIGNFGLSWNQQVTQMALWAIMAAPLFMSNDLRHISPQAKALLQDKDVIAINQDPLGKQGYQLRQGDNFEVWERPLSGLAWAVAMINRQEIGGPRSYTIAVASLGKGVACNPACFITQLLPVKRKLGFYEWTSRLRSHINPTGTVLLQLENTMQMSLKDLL
Summary of the method: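 Human spleen homogenate (1 ug) with 1 mM 4-methylumbelliferyl-alpha-D-galactopyranoside in citrate-phosphate pH 5.0, 0.01% Tween-20, 37C 40 min; compounds 0.5 nM–58 uM final. Stopped at pH 10, fluorescence Ex 365/Em 440; AC50 from Hill fits.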

Activity change, inactive:
O=C(CCc1cccc(S(=O)(=O)N2CCOCC2)c1)NN=C1c2ccccc2-c2ccccc21 -3.69%
Cc1nnc(SCC(=O)Nc2ccc3c(c2)COC3=O)n1-c1ccccc1 0.342% [at 23.6 µM]
CCN1CCc2nc(NC(=O)CC(c3ccccc3)c3ccccc3)sc2C1 -4.56%
Cc1ccc(/C=N\Nc2nc3ccc(Cl)cc3[nH]2)o1 -0.392%
Cc1cccn2c(=O)c3cc(C#N)c(=NC(=O)c4cccs4)n(CCCOC(C)C)c3nc12 12.3% [at 23.6 µM]
CC/C(=N\NC(=O)c1c(C)nc2ccccn12)c1ccc(Cl)cc1 -11.9%
Cc1cc(C)nc(SCc2cc(=O)c(OC(=O)c3ccco3)co2)n1 2.16% [at 23.6 µM]
CCc1sc(-c2cc3cccc(OC)c3oc2=O)nc1-c1ccccc1 7.38%
Nc1ccccc1N=Cc1ccc(-c2cccc(Cl)c2)o1 8.41%
COc1ccc(C2C3=C(CCCC3=O)N(CC(=O)O)C3=C2C(=O)CCC3)cc1Cl 25.7%
CCOC(=O)C(CC)Sc1ncnc2c1c(-c1ccccc1)cn2-c1ccc(OC)cc1 (stereo unspecified) -3.87%
C/C=C1\COC(C(=O)NCCN2CCOCC2)(C(F)(F)F)C=C1C=C1CCCCC1 (stereo unspecified) -3.09%
CC(C)Cn1c(SCC(=O)N2CCCCC2)nc2ccccc2c1=O 2.74% [at 23.6 µM]
c1ccc(-n2c(-c3cccs3)nc3nc4ccccc4nc32)cc1 9.43%
COc1ccc(C2C(C(=O)c3ccco3)=C(O)C(=O)N2CC2CCCO2)c(OC)c1 (stereo unspecified) -1.95%
O=S(=O)(c1cccc(Br)c1)N1CCOCC1 -13.3%
O=C(O)C[C@@H]1C(=O)O[C@@H]2C(COC(=O)c3cc(O)c(O)c(O)c3)O[C@@H](OC(=O)c3cc(O)c(O)c(O)c3)[C@@H](OC(=O)c3cc(O)c(O)c4c3[C@H]1[C@H](O)C(=O)O4)[C@H]2OC(=O)c1cc(O)c(O)c(O)c1 (stereo partly specified) 2.68% [at 23.6 µM]
O=c1[nH]c(CN2CCN(c3ccccc3O)CC2)nc2ccccc12 9.3%
Cc1ccc(C2NC(=O)c3c(sc4c3CCN(C)C4)N2)s1 (stereo unspecified) 8.42%
CC(=O)c1ccc(N2CCN(S(=O)(=O)c3ccc4c(c3)CC(=O)N4)CC2)cc1 2.16%
Cc1ccc(-c2cc(C(=O)N/N=C/c3c(C)nn(-c4ccccc4)c3C)n[nH]2)s1 2.27%
COC(=O)c1ccc(CSc2cc(C)c3cccc(C)c3n2)o1 -0.608% [at 23.6 µM]
OC[C@H]1NC[C@H](O)[C@@H](O)[C@H]1O -7.1% [at 287 µM]
Cc1ccc2c(=O)c3ccccc3n(CCCN)c2c1C -8.95%
Cc1sc(-c2cc3cc(Cl)ccc3oc2=O)nc1-c1ccccc1 10.1%
OCCN1CC(O)C(O)C(O)C1CO (stereo unspecified) -3.46%
Cc1nnc(SCC(=O)Nc2nsc(-c3ccc(C(C)(C)C)cc3)n2)s1 1.06% [at 23.6 µM]
CC(C)(C)OC(=O)NCCCC[C@H](NC(=O)c1[nH]cnc1C(=O)Nc1ccc(CNC(=O)OC(C)(C)C)cc1)C(=O)OC(C)(C)C -6.8%
O=C(O)Cn1nnnc1SCC(=O)Nc1ccc(OC(F)(F)F)cc1 -0.696% [at 23.6 µM]
CC/C(=C(\c1ccccc1)c1ccc(OCCN(C)C)cc1)c1ccccc1 -11.7% [at 287 µM]
CC(C)(C)OC(=O)NCCCC[C@H](NC(=O)c1nc[nH]c1C(=O)NCc1ccccc1)C(=O)OC(C)(C)C -8.24%
O=C(O)c1cc(NCc2ccc3c(c2)OCO3)ccc1N1CCOCC1 1.85%
Brc1ccc(C=Nc2ccc(Nc3ccccc3)cc2)s1 -2.92%
O=C1CC(N2CCN(c3cccc(C(F)(F)F)c3)CC2)C(=O)N1c1ccc(F)cc1 (stereo unspecified) -6.67% [at 23.6 µM]
CN1CCN(S(=O)(=O)c2ccccc2)CC1 10.6%
O=C1c2ccccc2NC(c2cccnc2)N1c1ccccc1F (stereo unspecified) 10.3% [at 23.6 µM]
